Experimental data taken from publication PMC5540273 (PLoS ONE, 2017).

Legend:
Conditions in all cases: concentration: 1 μM, replicates: in singlicate; n = 1
MST1 = test system: T1, MST1
T1 construct: gene STK4

MST2 = test system: T2, MST2
T2 construct: gene STK3

MST3 = test system: T3, MST3
T3 construct: gene STK24

MST4 = test system: MST4
MTOR = test system: MTOR
MUSK = test system: MUSK
MYLK2 = test system: MYLK2
MYLK4 = test system: MYLK4
MYLK = test system: MYLK
MYO3A = test system: MYO3A
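Further: KINOMEscan kinase panel screen.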

Compound | %Inh (MST1) | %Inh (MST2) | %Inh (MST3) | %Inh (MST4) | %Inh (MTOR) | %Inh (MUSK) | %Inh (MYLK2) | %Inh (MYLK4) | %Inh (MYLK) | %Inh (MYO3A)
Cc1cccc(Cn2ccn3c(=O)cc(N4CCOCC4)nc23)c1 [GSK2297542] | 7% | 0% | 23% | 0% | 17% | 2% | 4% | 6% | 41% | 11%
O=C(NCCNc1ccnc(Nc2ccc(F)cc2)n1)Nc1ccccc1F [GSK1379880] | 0% | 0% | 0% | 0% | 10% | 5% | 1% | 0% | 9% | 0%
Fc1ccc(-c2nn3c(OCC(F)(F)F)cccc3c2-c2ccncc2)cc1 [GW514784] | 0% | 0% | 12% | 0% | 35% | 0% | 1% | 0% | 15% | 72%
c1ccc(-c2cc(-c3c[nH]nc3-c3ccccn3)ccn2)cc1 [GW576604] | 0% | 0% | 0% | 0% | 10% | 0% | 3% | 0% | 6% | 18%
Cc1cn2c(=O)cc(N3CCOCC3)nc2n1Cc1cccc(Cl)c1Cl [GSK2334006] | 14% | 0% | 0% | 0% | 37% | 27% | 32% | 9% | 8% | 0%
